# Measured values: ChEMBL document CHEMBL4296182, “CO-ADD screening of NIH NCI Diversity Set V”
# For part of these data: Potency and affinity values are given separately.
# Tests used:
# [1] = test system: Staphylococcus aureus; assay: Antibacterial activity against Staphylococcus aureus MRSA ATCC 43300 (CO-ADD:GP_020); MIC in CAMBH media using NBS plates, by Resazurin F(560/590); assay type: functional; settings: Concentration 20 uM, ASSAY_TEST Inhibition of Bacterial Growth, detection method Resazurin, Fluorescence (ex560/em590), MEDIA CAMHB, plate type 384well, CORNING #3640, time 18 hr
# [2] = test system: Acinetobacter baumannii; assay: Antibacterial activity against Acinetobacter baumannii ATCC 19606 (CO-ADD:GN_034); MIC in CAMBH media using NBS plates, by Resazurin F(560/590); assay type: functional; settings: Concentration 20 uM, ASSAY_TEST Inhibition of Bacterial Growth, detection method Resazurin, Fluorescence (ex560/em590), MEDIA CAMHB, plate type 384well, CORNING #3640, time 18 hr
# [3] = test system: Escherichia coli; assay: Antibacterial activity against Escherichia coli ATCC 25922 (CO-ADD:GN_001); MIC in CAMBH media using NBS plates, by Resazurin F(560/590); assay type: functional; settings: Concentration 20 uM, ASSAY_TEST Inhibition of Bacterial Growth, detection method Resazurin, Fluorescence (ex560/em590), MEDIA CAMHB, plate type 384well, CORNING #3640, time 18 hr
# [4] = test system: Klebsiella pneumoniae; settings: Concentration 20 uM; ASSAY_TEST Inhibition of Bacterial Growth; detection method Absorption (OD600); MEDIA CAMHB; plate type 384well; NBS; CORNING #3640; time 18 hr
# [5] = test system: Candida albicans; settings: 20 µM
# [6] = test system: Cryptococcus neoformans; settings: Concentration 20 uM; ASSAY_TEST Inhibition of Fungal Growth; detection method Resazurin; Absorption (OD600-OD570); plate type 384well; NBS; CORNING #3640
Compound,Inhibition [1] [%],Inhibition [2] [%],Inhibition [3] [%],Inhibition [4] [%],Inhibition [5] [%],Inhibition [6] [%]
COc1cccc(OCC(O)CN2CCN(c3ccccc3)CC2)c1 (stereo not given),10.13,-11.48,-4.05,23.2,-2.19,-13.63
Cc1cc(O)c(-c2cc(O)c(C)cc2O)cc1O,5.49,-9.17,6.61,0.01,5.95,17.06
Cn1c(=O)c2nc(N3CCCCC3)[nH]c2n(C)c1=O,0.06,-5.37,9.83,1.37,-1.65,-9.97
CCCN(CCC)c1ccc(/C=C/c2ccc3cc(OCC)ccc3n2)cc1,6.79,8.69,-3.61,28.88,-0.13,-5.04
Cc1nc(O)c(Cc2ccccc2O)c(-c2ccccc2)n1,22.69,-8.89,10.21,16.82,2.26,5.06
O=C(O)c1ccc2c(c1Nc1ccccc1)C(=O)c1ccccc1C2=O,9.32,-23.2,18.5,7,1.26,-10.37
O=C1/C(=N\c2cccc(Cl)c2)CC(c2ccc(Cl)cc2)N1c1cccc(Cl)c1 (stereo not given),20.38,-11.7,10.42,18.13,-2.19,-8.61
c1ccc(CSc2nnc3c4ccccc4c4ccccc4c3n2)cc1,-1.68,11.2,0.12,1.09,5.6,-12.52
COC(=O)C(=Cc1ccccc1[N+](=O)[O-])C(=O)OC,-1.4,-8.17,9.13,10.58,9.98,-18.32
Nc1nc(O)c2nn(-c3ccccc3)nc2n1,7.59,-13.43,5.48,0.39,-3.03,29.86
CCCCCC(=O)N1CCCC1,12.42,-13.64,4.47,10.8,0.29,-1.54
COc1cc(CCC(=O)O)on1,9.35,-6.5,10.23,8.1,-0.47,-11.79
CCCCOc1nc2c(c(=O)n(C)c(=O)n2C)n1C,18.84,14.19,18.86,3.58,11,10.8
CSC(=NS(=O)(=O)c1ccccc1)NNC(=O)c1c(-c2c(Cl)cccc2Cl)noc1C,2.63,2.35,-1.44,10.18,6.77,-2.9
Cc1cc(-c2ccc(N3C(=O)CC4(CCCC4)C3=O)c(C)c2)ccc1N1C(=O)CC2(CCCC2)C1=O,2.65,-13.47,9.87,-0.13,4.32,-5.08
CCCNC(=O)Nc1ccc(C)cc1C,1.69,10.44,-6.23,17.61,5.41,-2.02
Cn1ncc2c(Nc3ccc(O)cc3)nc(Cl)nc21,6.63,8.39,3.23,11.85,5.74,-12.05
O=C1CSCc2nc3ccccc3n21,4.29,-8.34,5.14,18.88,1.65,-7.32
CC(C)n1cc(C#N)c(N)n1,-0.87,-8.48,18.87,15.17,3.75,-6.7
Sc1ncnc2c1ncn2C1CCCC1,12.18,-2.05,10.82,10.23,3.52,-6.41
C=CCSc1n[nH]c(-c2cccs2)n1,7.65,11.99,1.25,19.42,2.69,-4.46
CC(C)(c1cc(Cl)c(O)c(CN2CCOCC2)c1)c1cc(Cl)c(O)c(CN2CCOCC2)c1,-6.13,0.12,12.95,0.6,-1.62,-0.13
[O-][n+]1ccc(CC(O)(C(F)(F)F)C(F)(F)F)cc1,-9.72,-5.31,-11.83,9.87,4.37,-2.34
N=C(N)Nc1nc2cc([N+](=O)[O-])ccc2[nH]1,9.17,-6.93,5.92,26.99,-2.1,-6.56
CN(CC(=O)O)Cc1oc(CO)cc(=O)c1O,10.58,-10.6,6.09,19.22,0.31,-9.52
